The structures appear in SMILES notation. Where two headings read alike, the source gives them in different places.

This passage reports potency estimated from few doses results from publication PMC11062922 (Nature Chemical Biology, 2023).

One experiment relates to ABL1. More on the design: species or system human, MV4-11 + K-562 + COLO205 + SK-N-BE2 + OVCAR-8. The settings on record: read-out: apparent Kd, n = 1.
The next experiment deals with ABL2. More on the design: species or system human, MV4-11 + K-562 + COLO205 + SK-N-BE2 + OVCAR-8. The settings on record: read-out: apparent Kd, n = 1.
In a further experiment the test system is BCR. Further details: species or system human, MV4-11 + K-562 + COLO205 + SK-N-BE2 + OVCAR-8. The note with it: read-out: apparent Kd, n = 1.
The test system of another experiment is CLK1. More on the design: species or system human, MV4-11 + K-562 + COLO205 + SK-N-BE2 + OVCAR-8. The settings on record: read-out: apparent Kd, n = 1.
The test system of another experiment is CLK4. Further details: species or system human, MV4-11 + K-562 + COLO205 + SK-N-BE2 + OVCAR-8. The note with it: read-out: apparent Kd, n = 1.
A further experiment has as its system CSNK2A1;CSNK2A3. Further details: species or system human, MV4-11 + K-562 + COLO205 + SK-N-BE2 + OVCAR-8. The settings on record: read-out: apparent Kd, n = 1.
In the next experiment the test system is CSNK2A2. Further details: species or system human, MV4-11 + K-562 + COLO205 + SK-N-BE2 + OVCAR-8. The settings on record: read-out: apparent Kd, n = 1.
The subject of another experiment is GAK. Further details: species or system human, MV4-11 + K-562 + COLO205 + SK-N-BE2 + OVCAR-8. The settings on record: read-out: apparent Kd, n = 1.
For a further experiment, the system named is AAK1. More on the design: species or system human, MV4-11 + K-562 + COLO205 + SK-N-BE2 + OVCAR-8. The settings on record: read-out: apparent Kd; compound concentrations: 100 nM and 1000 nM (sheet 'Samples'), CATDS: 0.102414054055007; n = 1.
For the next experiment, the target named is Q6ZSR9 (human, UniProt Q6ZSR9). Further details: species or system MV4-11 + K-562 + COLO205 + SK-N-BE2 + OVCAR-8. The note with it: read-out: apparent Kd, n = 1.
A further experiment concerns FYN. More on the design: species or system human, MV4-11 + K-562 + COLO205 + SK-N-BE2 + OVCAR-8. The settings on record: read-out: apparent Kd; compound concentrations: 100 nM and 1000 nM (sheet 'Samples'), CATDS: 5.8520288071811297E-2; n = 1.
A further experiment concerns HCK. Further details: species or system human, MV4-11 + K-562 + COLO205 + SK-N-BE2 + OVCAR-8. The note with it: read-out: apparent Kd, compound concentrations: 100 nM and 1000 nM (sheet 'Samples'), n = 1.
In the next experiment the test system is LCK. More on the design: species or system human, MV4-11 + K-562 + COLO205 + SK-N-BE2 + OVCAR-8. The note with it: read-out: apparent Kd, n = 1.
The next experiment relates to PTK6. More on the design: species or system human, MV4-11 + K-562 + COLO205 + SK-N-BE2 + OVCAR-8. The settings on record: read-out: apparent Kd, n = 1.
In a further experiment the test system is RIPK2. Further details: species or system human, MV4-11 + K-562 + COLO205 + SK-N-BE2 + OVCAR-8. The settings on record: read-out: apparent Kd, n = 1.
The next experiment concerns RIPK3. More on the design: species or system human, MV4-11 + K-562 + COLO205 + SK-N-BE2 + OVCAR-8. The note with it: read-out: apparent Kd, compound concentrations: 100 nM and 1000 nM (sheet 'Samples'), n = 1.
For the next experiment, the system named is YES1. Further details: species or system human, MV4-11 + K-562 + COLO205 + SK-N-BE2 + OVCAR-8. The settings on record: read-out: apparent Kd, n = 1.
The test system of another experiment is RET. Further details: species or system human, MV4-11 + K-562 + COLO205 + SK-N-BE2 + OVCAR-8. The note with it: read-out: apparent Kd; compound concentrations:100 nM and 1000 nM (sheet 'Samples'); n = 1.
In a further experiment the test system is TNK1. More on the design: species or system human, MV4-11 + K-562 + COLO205 + SK-N-BE2 + OVCAR-8. The settings on record: read-out: apparent Kd; compound concentrations:100 nM and 1000 nM (sheet 'Samples'); n = 1.
The mark [1] stands for this setting: compound concentrations:100 nM and 1000 nM (sheet 'Samples').

Chain of Q6ZSR9 (Q6ZSR9 whole entry, looked up): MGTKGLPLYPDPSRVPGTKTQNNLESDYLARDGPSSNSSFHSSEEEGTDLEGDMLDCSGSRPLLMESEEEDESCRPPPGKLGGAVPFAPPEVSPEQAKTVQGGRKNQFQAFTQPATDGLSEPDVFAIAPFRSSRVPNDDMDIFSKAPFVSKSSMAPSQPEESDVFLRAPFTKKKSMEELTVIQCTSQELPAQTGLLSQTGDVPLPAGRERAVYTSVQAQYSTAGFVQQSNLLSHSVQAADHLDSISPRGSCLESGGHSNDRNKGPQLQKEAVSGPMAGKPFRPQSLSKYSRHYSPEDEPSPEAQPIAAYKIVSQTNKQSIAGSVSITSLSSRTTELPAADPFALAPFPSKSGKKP

Regarding `COc1cccc(-n2ncc3c(N/N=C/c4ccc(C(=O)NCCN(C)C)cc4)ncnc32)c1.Cl` [GW784307A], the potency estimated from few doses with ABL1 (compound concentrations: 100 nM and 1000 nM (sheet 'Samples'), CATDS: 7.2174093506066003E-2) is 114 nM; in the experiment on ABL2 (compound concentrations: 100 nM and 1000 nM (sheet 'Samples'), CATDS: 3.8634429049696897E-2), 479 nM; in the experiment with BCR (compound concentrations: 100 nM and 1000 nM (sheet 'Samples'), CATDS: 0.110130424240114), 53.4 nM; in the experiment on CLK1 (compound concentrations: 100 nM and 1000 nM (sheet 'Samples'), CATDS: 2.9878019560437799E-2) it was 1060 nM; with CLK4 (compound concentrations: 100 nM and 1000 nM (sheet 'Samples'), CATDS: 3.0333782570854902E-2), 1010 nM; in the experiment with CSNK2A1;CSNK2A3 (compound concentrations: 100 nM and 1000 nM (sheet 'Samples'), CATDS: 5.2102189470279198E-2), 227 nM. The potency estimated from few doses is 80.9 nM in the experiment with CSNK2A2 (compound concentrations: 100 nM and 1000 nM (sheet 'Samples'), CATDS: 8.6711561514054597E-2); 1160 nM in the experiment on GAK (compound concentrations: 100 nM and 1000 nM (sheet 'Samples'), CATDS: 2.92049494926887E-2).

For `O=C1N=C(NCCc2cccc(F)c2)S/C1=C\c1ccc2ncccc2c1` [RO4508344-000], the potency estimated from few doses in the experiment on AAK1 was 806 nM; with CLK1 (compound concentrations: 100 nM and 1000 nM (sheet 'Samples'), CATDS: 0.18459427931802) it was 278 nM; in the experiment on CLK4 (compound concentrations: 100 nM and 1000 nM (sheet 'Samples'), CATDS: 0.11348899784144) it was 644 nM; in the experiment with CSNK2A1;CSNK2A3 (compound concentrations: 100 nM and 1000 nM (sheet 'Samples'), CATDS: 0.10848766260937499), 709 nM; with CSNK2A2 (compound concentrations: 100 nM and 1000 nM (sheet 'Samples'), CATDS: 0.12392603207531599), 541 nM; with Q6ZSR9 (compound concentrations: 100 nM and 1000 nM (sheet 'Samples'), CATDS: 9.5289389413805506E-2), 958 nM.

As for `COc1cc2nccc(Nc3ccc(Oc4ccccc4)cc3)c2cc1OC.Cl` [GI261656A], the potency estimated from few doses was 661 nM with ABL1 (compound concentrations: 100 nM and 1000 nM (sheet 'Samples'), CATDS: 4.9234778502166003E-2); 360 nM with FYN; 23.3 nM in the experiment on HCK (CATDS: 0.224802192402594); 115 nM in the experiment on LCK (compound concentrations: 100 nM and 1000 nM (sheet 'Samples'), CATDS: 9.1462099087555204E-2); 147 nM in the experiment on PTK6 (compound concentrations: 100 nM and 1000 nM (sheet 'Samples'), CATDS: 8.1912311053812595E-2); 18.1 nM with RIPK2 (compound concentrations: 100 nM and 1000 nM (sheet 'Samples'), CATDS: 0.26781417161536297). Further, the potency estimated from few doses was 542 nM with RIPK3 (CATDS: 5.1839194955901301E-2); 78.7 nM with YES1 (compound concentrations: 100 nM and 1000 nM (sheet 'Samples'), CATDS: 0.10993421284825).

`CN1CCN(Cc2cccc(-c3ccc4c(Nc5ccc(Oc6ccccc6)cc5)ccnc4c3)c2)CC1` [GW578342X]: the potency estimated from few doses is 1560 nM with ABL1 (compound concentrations: 100 nM and 1000 nM (sheet 'Samples'), CATDS: 7.7551536280391298E-2); 115 nM in the experiment with HCK (CATDS: 0.21487500019283201); 1190 nM with LCK (compound concentrations: 100 nM and 1000 nM (sheet 'Samples'), CATDS: 8.3289760013849606E-2); 1600 nM in the experiment with PTK6 (compound concentrations: 100 nM and 1000 nM (sheet 'Samples'), CATDS: 7.71683723921405E-2); 177 nM in the experiment on RIPK2 (compound concentrations: 100 nM and 1000 nM (sheet 'Samples'), CATDS: 0.17287191269560401); 638 nM in the experiment with RIPK3 (CATDS: 0.10117998061927). In addition, the potency estimated from few doses in the experiment with YES1 (compound concentrations: 100 nM and 1000 nM (sheet 'Samples'), CATDS: 0.46544607401261401) was 32.3 nM.

As to `CNc1nccc(-c2c(-c3ccc(F)cc3)ncn2C2CCN(C)CC2)n1` [SB-222903], the results for the potency estimated from few doses in the experiment with ABL2 (setting [1]), with CLK1 (setting [1]) and in the experiment on RIPK2 (setting [1]) were 389 nM, 808 nM and 433 nM, respectively.

Regarding `COc1cc2ncn(-c3cc(OCc4cccs4)c(C(N)=O)s3)c2cc1OC` [GSK312948A], in the experiment with Q6ZSR9 (setting [1]), the potency estimated from few doses is 2250 nM.

As for `Cl.Cn1c(=O)c(Cc2ccc(F)cc2F)cc2cnc(NC3CCOCC3)nc21` [RO3308757-001], the potency estimated from few doses with ABL1 (setting [1]) is 1760 nM; with ABL2 (setting [1]), 513 nM; in the experiment on BCR (setting [1]), 477 nM; in the experiment on CLK1 (setting [1]), 779 nM; with CLK4 (setting [1]), 1110 nM; with GAK (setting [1]), 434 nM. For the same molecule, the potency estimated from few doses in the experiment with LCK (setting [1]) is 1220 nM; in the experiment with Q6ZSR9 (setting [1]), 1840 nM; in the experiment on RET it was 877 nM; with TNK1 it was 177 nM; in the experiment with YES1 (setting [1]), 805 nM.

Regarding `Fc1ccc(-c2c(-c3ccncc3)[nH]c3nccnc23)cc1` [RO1155697-000], in the experiment with RIPK2 (setting [1]), the potency estimated from few doses was 828 nM.

In the case of `Cn1cc(-c2cnc(N)c3c(-c4ccc5c(c4)CCN5C(=O)Cc4ccccc4)csc23)cn1` [GSK2593074A], the potency estimated from few doses in the experiment with ABL1 (setting [1]) is 563 nM; with ABL2 (setting [1]) it was 641 nM; in the experiment on LCK (setting [1]), 554 nM; in the experiment on PTK6 (setting [1]), 1340 nM; with RIPK2 (setting [1]) it was 120 nM.

With `Cc1cc(O)cc(C)c1/C=C/c1cncc(-c2nn[nH]n2)c1.Cl` [GW441806A], the potency estimated from few doses in the experiment with ABL2 (compound concentrations: 100 nM and 1000 nM (sheet 'Samples'), CATDS: 4.9411968087492097E-2) is 1050 nM; in the experiment with HCK (CATDS: 5.4045361972082297E-2), 799 nM; in the experiment on PTK6 (compound concentrations: 100 nM and 1000 nM (sheet 'Samples'), CATDS: 5.1044813253260601E-2) it was 947 nM; in the experiment on RIPK2 (compound concentrations: 100 nM and 1000 nM (sheet 'Samples'), CATDS: 0.246510095033628), 18 nM; in the experiment with RIPK3 (CATDS: 4.07522630784811E-2), 2090 nM.

In the case of `COc1cc(/C=N/Nc2ncnc3[nH]ncc23)ccc1O` [GW578748X], the potency estimated from few doses with ABL1 (setting [1]) was 1250 nM; with BCR (setting [1]) it was 678 nM; with CLK1 (setting [1]), 1370 nM; with CLK4 (setting [1]), 401 nM; with CSNK2A1;CSNK2A3 (setting [1]) it was 384 nM; in the experiment on CSNK2A2 (setting [1]), 376 nM. Moreover, the potency estimated from few doses in the experiment on RET was 494 nM.

Take `COc1cccc(-c2c[nH]c3c(N/N=C/c4ccncc4)ncnc23)c1` [GW814408X]: the potency estimated from few doses with ABL1 (setting [1]) is 1980 nM; with BCR (setting [1]), 1150 nM; in the experiment on CSNK2A1;CSNK2A3 (setting [1]), 920 nM; in the experiment on CSNK2A2 (setting [1]), 237 nM.
